From PubChem BioAssay (Tox21)
Inconclusive results are not listed. Active and inactive are the calls of the source. Calls come from the whole dose curve; as a rule, active = well fitted curve in the direction sought with a large enough effect in the repeat runs; inconclusive = weak or mixed curves; inactive = no such curve, though single readings can be large; an effect the other way counts as inactive or inconclusive.

biological target: Cytochrome P450 1A2 (Homo sapiens) (UniProt P05177); experiment: Cytochrome P450 Family 1 Subfamily A Member 2 (CYP1A2) small molecule antagonists: luciferase reporter qHTS assay (AID 1671199); conditions: P450-Glo CYP1A2 enzyme, luciferin luminescence, 1 h; series mostly up to 115 µM
In short: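 Luminescence from luciferin formed by CYP1A2 from a proluciferin substrate, read 20 min after detection reagent. Compound was pre-incubated 10 min with enzyme-substrate, and reaction started with NADPH regeneration solution for 1 h at room temperature; furafylline control.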
Note: nearly all actives have a fitted effect of over 50% in size.
Potency is the fitted concentration of half-maximal effect.

Sequence of Cytochrome P450 1A2 (Homo sapiens) (P05177 whole entry, looked up): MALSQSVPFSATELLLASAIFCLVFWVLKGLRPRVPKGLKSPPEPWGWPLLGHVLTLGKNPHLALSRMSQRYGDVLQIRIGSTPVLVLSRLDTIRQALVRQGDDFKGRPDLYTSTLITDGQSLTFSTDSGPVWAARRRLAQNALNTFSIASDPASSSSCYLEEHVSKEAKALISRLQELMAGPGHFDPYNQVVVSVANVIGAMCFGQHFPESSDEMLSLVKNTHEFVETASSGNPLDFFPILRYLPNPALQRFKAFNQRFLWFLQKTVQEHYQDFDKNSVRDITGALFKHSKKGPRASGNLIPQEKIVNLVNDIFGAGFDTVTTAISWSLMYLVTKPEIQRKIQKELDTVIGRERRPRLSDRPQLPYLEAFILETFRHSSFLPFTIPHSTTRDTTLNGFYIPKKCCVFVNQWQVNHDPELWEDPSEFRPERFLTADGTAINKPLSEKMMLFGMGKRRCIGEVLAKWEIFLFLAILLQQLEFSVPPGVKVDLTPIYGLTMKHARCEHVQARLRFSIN

Row | Structure (SMILES) | Potency
1 | c1ccc(C[P+](c2ccccc2)(c2ccccc2)c2ccccc2)cc1 | inactive
2 | CC/C=C\C/C=C\C/C=C\CCCCCCCC(=O)OC | 63.3 µM (active)
3 | COc1cccc(-c2ccc(/C=C\CN3CCCCCC3)cc2Cl)c1 | 56.1 µM (active)
4 | CN1CCN(CCCN2c3ccccc3Sc3ccc(Cl)cc32)CC1 | 2.57 µM (active)

biological target: Voltage-gated inwardly rectifying potassium channel KCNH2 (Homo sapiens) (UniProt Q12809); experiment: Human Ether-a-go-go-Related Gene (hERG) channel small molecule antagonists: fluorescence cell-based qHTS assay (AID 1671200); conditions: hERG-U2OS cells, FluxOR thallium flux fluorescence; series mostly up to 76.8 µM
In short: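 First, 1000 cells per well are seeded and cultured overnight at 37 C. Next, FluxOR II dye is loaded for 1 h at room temperature, protected from light. After 10 more minutes, stimulus is added and fluorescence is read.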

Sequence of Voltage-gated inwardly rectifying potassium channel KCNH2 (Homo sapiens) (Q12809 whole entry, looked up): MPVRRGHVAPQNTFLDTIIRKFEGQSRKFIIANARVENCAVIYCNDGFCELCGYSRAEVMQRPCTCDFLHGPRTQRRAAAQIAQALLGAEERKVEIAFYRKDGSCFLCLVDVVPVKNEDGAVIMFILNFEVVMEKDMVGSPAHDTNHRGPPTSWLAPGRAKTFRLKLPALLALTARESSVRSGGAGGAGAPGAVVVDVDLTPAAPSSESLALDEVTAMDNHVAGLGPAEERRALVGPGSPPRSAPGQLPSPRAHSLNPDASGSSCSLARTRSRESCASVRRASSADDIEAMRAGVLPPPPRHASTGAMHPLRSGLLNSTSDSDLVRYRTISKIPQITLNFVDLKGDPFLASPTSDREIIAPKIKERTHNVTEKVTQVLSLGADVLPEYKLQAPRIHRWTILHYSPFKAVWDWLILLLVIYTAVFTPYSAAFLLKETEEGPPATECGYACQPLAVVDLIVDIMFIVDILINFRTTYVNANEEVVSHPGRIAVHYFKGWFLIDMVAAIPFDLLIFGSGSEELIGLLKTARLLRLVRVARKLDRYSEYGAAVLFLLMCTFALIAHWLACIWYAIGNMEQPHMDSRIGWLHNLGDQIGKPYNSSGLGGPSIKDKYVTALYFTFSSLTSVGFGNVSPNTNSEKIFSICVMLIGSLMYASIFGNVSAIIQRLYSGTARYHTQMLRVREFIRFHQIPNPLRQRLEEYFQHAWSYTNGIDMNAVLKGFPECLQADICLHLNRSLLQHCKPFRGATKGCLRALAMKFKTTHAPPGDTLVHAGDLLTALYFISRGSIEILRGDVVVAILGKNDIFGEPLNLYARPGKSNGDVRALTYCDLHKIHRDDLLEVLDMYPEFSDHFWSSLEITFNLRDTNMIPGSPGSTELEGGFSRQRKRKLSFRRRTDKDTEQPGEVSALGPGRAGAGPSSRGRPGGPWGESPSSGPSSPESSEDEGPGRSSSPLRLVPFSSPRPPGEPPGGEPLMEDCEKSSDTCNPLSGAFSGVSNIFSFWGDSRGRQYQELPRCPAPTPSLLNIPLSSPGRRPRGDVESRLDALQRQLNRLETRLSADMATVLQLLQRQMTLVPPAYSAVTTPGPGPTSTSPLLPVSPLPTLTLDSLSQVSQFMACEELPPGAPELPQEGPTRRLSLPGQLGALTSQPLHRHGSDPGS

Row | Structure (SMILES) | Potency
5 | c1ccc(C[P+](c2ccccc2)(c2ccccc2)c2ccccc2)cc1 | 3.09 µM (active)
6 | Cc1c(Cl)c(=O)oc2cc(O)ccc12 | inactive
7 | CC/C=C\C/C=C\C/C=C\CCCCCCCC(=O)OC | inactive
8 | COc1cccc(-c2ccc(/C=C\CN3CCCCCC3)cc2Cl)c1 | 1.22 µM (active)
9 | CN1CCN(CCCN2c3ccccc3Sc3ccc(C(F)(F)F)cc32)CC1 | 2.68 µM (active)
10 | Nc1cccnc1N | inactive
